Among the data in PubChem BioAssay (Tox21) are Potency and outcome values, retold here.

SMILES strings stand for the structures. Records with an inconclusive call do not appear. Values without a mark were called inactive. Active and inactive are the calls of the source. Unless noted, calls follow the shape of the dose curve; as a rule, active = well fitted curve in the direction sought with a large enough effect in the repeat runs; inconclusive = weak or mixed curves; inactive = no such curve, though single readings can be large; an effect the other way counts as inactive or inconclusive.

Assay [1] can be described thus: qHTS assay to identify small molecule antagonists of the retinoic acid receptor (RAR) signaling pathway (AID 1159552; also: potency is read from the fitted curve at half-maximal effect; nearly all actives have a fitted effect of over 50% in size). A digest of the protocol: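 Antagonism of retinol-induced RARE reporter activity was measured in C3RL4 cells. Exposure to compounds and 1 uM final retinol lasted 6 hr at 37 C, with luminescence as endpoint.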
(In qHTS, concentration-response curves come from the screen itself.)

For assay [2], the target named is Luciferin 4-monooxygenase (Photinus pyralis) (UniProt P08659). Kind of assay: qHTS assay to identify small molecule inhibitors of firefly luciferase (AID 1224835). Also: series mostly up to about 120 µM; nearly all actives have a fitted effect of over 25% in size. The procedure, abridged:
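Quantitative HTS format; KM concentrations of both substrates. Purified P. pyralis FLuc activity quantified from luminescence images.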

A short description of assay [3]: qHTS assay to identify small molecule antagonists of the constitutive androstane receptor (CAR) signaling pathway - cell viability counter screen (AID 1224837). Also: nearly all actives have a fitted effect of over 45% in size. Also: potency is read from the fitted curve at half-maximal effect. The procedure, abridged:
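HepG2-CYP2B6-hCAR cells, 2500/well, 4 hr pre-incubation; compound titration, 15 conc.; CITCO 50 nM final; 23 hr, 37 C/5% CO2; CellTiter-Fluor, fluorescence intensity.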

Assay [4] deals with Nuclear receptor subfamily 1 group I member 3 (Homo sapiens) (UniProt Q14994). The assay is described as follows: qHTS assay to identify small molecule agonists of the constitutive androstane receptor (CAR) signaling pathway (AID 1224839). Also: nearly all actives have a fitted effect of over 15% in size. Also: potency is read from the fitted curve at half-maximal effect. The procedure, abridged:
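Readout: firefly luciferase luminescence via ONE-Glo. System: HepG2 double-stable for hCAR and CYP2B6-2.2kb. Conditions: 15-point compound titration, PK11195 at 0.75 uM final, 24 h incubation.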

The nature of assay [5]: qHTS assay to identify small molecule antagonists of the estrogen related receptor signaling pathway with the pleiotropic PPARgamma coactivator (PGC) from Tox21 10K library (AID 1224841; call rule not given here; also: potency is read from the fitted curve at half-maximal effect; actives are mostly falling curves and most rising ones were filed inactive; nearly all actives have a fitted effect of over 50% in size). The procedure, abridged: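 PGC/ERR cell line, 2,000 cells/well; 6 h pre-incubation 37 C/5% CO2; compounds (DMSO) pinned in; 18 h, 37 C; One-Glo, 30 min RT; luminescence.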
The nature of assay [6]: qHTS assay to identify small molecule agonists of the estrogen related receptor signaling pathway with the pleiotropic PPARgamma coactivator (PGC) from Tox21 10K library (AID 1224842). Also: nearly all actives have a fitted effect of over 15% in size. A digest of the protocol:
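PGC/ERR reporter cells (NTP line) were seeded 2,000 per well, rested 6 h at 37 C/5% CO2, then pin-dosed with compounds in DMSO for 18 h at 37 C; luciferase read by One-Glo luminescence after 30 min at room temperature.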

Assay [7] in a line: qHTS assay to identify small molecule agonists of the hypoxia (HIF-1) signaling pathway - cell viability counter screen (AID 1224844; calls by dose curve; also: nearly all actives have a fitted effect of over 50% in size; also: potency is read from the fitted curve at half-maximal effect). The procedure, abridged:
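ME-180 HRE-bla cells, 2,000/well, 0.5% dialyzed FBS; 5 hr settle, 17 hr compound at 37C/5% CO2; CCF4-AM reporter read first, then CellTiter-Glo luminescence after 30 min RT.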

Assay [8] is described as follows: qHTS assay to identify small molecule antagonists of the estrogen related receptor (ERR) signaling pathway from Tox21 library - cell viability counter screen (AID 1224834). Also: potency is read from the fitted curve at half-maximal effect; nearly all actives have a fitted effect of over 30% in size. A digest of the protocol: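 Fluorescence from CellTiter-Fluor gives the viability read-out, taken 30 min after reagent addition. Before that, ERR cells seeded 6 h earlier were incubated with compounds for 17.5 h at 37 C.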

A short description of assay [9]: qHTS assay to identify small molecule agonists of the constitutive androstane receptor (CAR) signaling pathway - cell viability counter screen (AID 1224836). Also: nearly all actives have a fitted effect of over 45% in size. Also: potency is read from the fitted curve at half-maximal effect. A digest of the protocol: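 Double-stable HepG2 hepatoma cells (hCAR plus CYP2B6-2.2kb) are treated for 23 h at 37 C with test compounds in 15-point concentration series. PK11195 at 0.75 uM final is co-added. Cell viability is quantified by CellTiter-Fluor.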

Assay [10] in a line: qHTS assay to identify small molecule antagonists of the estrogen related receptor signaling pathway with the pleiotropic PPARgamma coactivator (PGC) from Tox21 10K library - cell viability counter screen (AID 1224840; active = well fitted cell-killing curve with a large enough effect in the repeat runs, not every such curve was filed as active; also: potency is read from the fitted curve at half-maximal effect; nearly all actives have a fitted effect of over 40% in size). A digest of the protocol: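 PGC/ERR cells, 2,000/well; 6 h pre-incubation 37 C/5% CO2; cpd in DMSO via pin tool; 17.5 h 37 C; CellTiter-Fluor, 30 min; fluorescence.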

The target in assay [11] is Thyrotropin receptor (Homo sapiens) (UniProt P16473). The assay is described as follows: qHTS assay to identify small molecule agonists of the thyroid stimulating hormone receptor (TSHR) signaling pathway (AID 1224843; calls by dose curve; also: nearly all actives have a fitted effect of over 45% in size; also: potency is read from the fitted curve at half-maximal effect). The procedure, abridged:
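Cell line HEK293 with TSHR; density 800/well. Exposure 30 min RT. Readout HTRF cAMP (cAMP-d2/anti-cAMP-cryptate), 1 h RT before reading.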

The nature of assay [12]: qHTS assay to identify small molecule antagonists of the estrogen related receptor (ERR) signaling pathway (AID 1224819; also: potency is read from the fitted curve at half-maximal effect; nearly all actives have a fitted effect of over 50% in size). The procedure, abridged:
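Seed ERR cells 2,000/well; rest 6 h at 37 C/5% CO2; pin compounds in DMSO; incubate 18 h at 37 C; add One-Glo; wait 30 min at room temperature; measure luminescence.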

A short description of assay [13]: qHTS assay to identify small molecule agonists of the estrogen related receptor (ERR) signaling pathway (AID 1224820). The procedure, abridged: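 Cells: ERR line from NTP, 2,000/well. Pre-incubation 6 h, 37 C/5% CO2. Compound (DMSO) pin transfer, 18 h 37 C. One-Glo, 30 min RT, luminescence.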
The subject of assay [14] is estrogen-related receptor alpha (ERRalpha) with PGC-1alpha coactivator, human. The assay is described as follows: qHTS assay to identify small molecule antagonists of the estrogen related receptor signaling pathway with the pleiotropic PPARgamma coactivator (PGC) (AID 1224821; calls by dose curve). A digest of the protocol: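 Luminescent read-out (One-Glo, 30 min at room temperature) following 18 h treatment of PGC/ERR cells at 37 C with compounds delivered in DMSO. Cells had settled 6 h at 37 C/5% CO2 before dosing.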

A short description of assay [15]: qHTS assay to identify small molecule agonists of the estrogen related receptor signaling pathway with the pleiotropic PPARgamma coactivator (PGC) (AID 1224823). The procedure, abridged:
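Steps: plate PGC/ERR cells at 2,000 cells/well; incubate 6 h, 37 C/5% CO2; pin-transfer compounds (DMSO); incubate 18 h, 37 C; add One-Glo; 30 min RT; read luminescence.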

In assay [16] the target is Nuclear receptor subfamily 1 group I member 3 (Homo sapiens) (UniProt Q14994). Kind of assay: qHTS assay to identify small molecule antagonists of the constitutive androstane receptor (CAR) signaling pathway (AID 1224838).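 Also: HepG2 cells stably expressing hCAR with CYP2B6 luciferase reporter stimulated by CITCO; nearly all actives have a fitted effect of over 40% in size.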 Also: potency is read from the fitted curve at half-maximal effect. A digest of the protocol:
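HepG2-CYP2B6-hCAR cells; 4 h pre-incubation; cpd (15 conc) + CITCO 50 nM final; 24 h, 37 C/5% CO2; ONE-Glo, luminescence.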

Luciferin 4-monooxygenase (Photinus pyralis), sequence (P08659 whole entry, looked up): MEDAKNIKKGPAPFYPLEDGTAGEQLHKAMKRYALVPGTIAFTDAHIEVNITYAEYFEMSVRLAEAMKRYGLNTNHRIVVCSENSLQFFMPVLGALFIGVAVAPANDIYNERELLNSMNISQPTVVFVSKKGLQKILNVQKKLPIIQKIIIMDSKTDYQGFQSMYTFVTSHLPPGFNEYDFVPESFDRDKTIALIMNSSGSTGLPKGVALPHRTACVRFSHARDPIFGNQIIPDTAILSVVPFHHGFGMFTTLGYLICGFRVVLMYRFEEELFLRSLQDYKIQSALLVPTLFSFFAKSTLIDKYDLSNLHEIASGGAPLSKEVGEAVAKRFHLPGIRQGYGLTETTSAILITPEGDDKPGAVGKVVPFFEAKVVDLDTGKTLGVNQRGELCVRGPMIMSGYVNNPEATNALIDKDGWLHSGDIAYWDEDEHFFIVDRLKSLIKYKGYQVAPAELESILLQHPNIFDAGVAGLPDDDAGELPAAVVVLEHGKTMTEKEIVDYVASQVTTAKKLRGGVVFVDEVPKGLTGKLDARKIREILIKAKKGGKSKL
Nuclear receptor subfamily 1 group I member 3 (Homo sapiens), sequence (Q14994 whole entry, looked up): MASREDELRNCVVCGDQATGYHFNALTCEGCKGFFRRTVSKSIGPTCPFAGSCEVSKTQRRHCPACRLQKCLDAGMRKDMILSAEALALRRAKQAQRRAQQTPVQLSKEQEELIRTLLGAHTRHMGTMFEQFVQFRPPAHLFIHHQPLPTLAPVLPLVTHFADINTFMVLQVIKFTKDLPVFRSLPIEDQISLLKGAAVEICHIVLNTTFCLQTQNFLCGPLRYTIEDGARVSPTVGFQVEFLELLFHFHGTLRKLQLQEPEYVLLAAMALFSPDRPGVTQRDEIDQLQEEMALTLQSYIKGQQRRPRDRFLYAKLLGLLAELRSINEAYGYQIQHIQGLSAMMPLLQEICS
Thyrotropin receptor (Homo sapiens), sequence (P16473 whole entry, looked up): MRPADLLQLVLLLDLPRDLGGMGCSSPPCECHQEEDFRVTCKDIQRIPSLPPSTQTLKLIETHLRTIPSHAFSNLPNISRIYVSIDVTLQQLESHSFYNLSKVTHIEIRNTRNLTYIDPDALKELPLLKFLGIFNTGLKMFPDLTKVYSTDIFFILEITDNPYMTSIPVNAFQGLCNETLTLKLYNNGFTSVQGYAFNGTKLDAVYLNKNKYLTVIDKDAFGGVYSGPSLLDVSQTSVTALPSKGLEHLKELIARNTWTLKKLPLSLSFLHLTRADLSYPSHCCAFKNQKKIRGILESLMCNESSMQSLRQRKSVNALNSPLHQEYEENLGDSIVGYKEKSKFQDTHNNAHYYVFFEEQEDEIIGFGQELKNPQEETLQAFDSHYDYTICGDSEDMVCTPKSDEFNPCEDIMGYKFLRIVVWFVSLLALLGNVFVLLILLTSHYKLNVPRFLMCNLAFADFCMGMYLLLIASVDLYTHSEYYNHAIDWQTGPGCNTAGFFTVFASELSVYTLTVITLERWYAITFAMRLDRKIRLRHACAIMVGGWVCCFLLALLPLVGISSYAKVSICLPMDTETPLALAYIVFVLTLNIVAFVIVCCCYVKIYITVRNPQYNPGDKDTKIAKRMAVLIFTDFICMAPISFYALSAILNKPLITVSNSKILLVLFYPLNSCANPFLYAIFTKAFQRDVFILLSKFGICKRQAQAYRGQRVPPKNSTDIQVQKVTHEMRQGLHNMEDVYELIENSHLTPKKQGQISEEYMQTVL

With `CCCCCCCCCCCCCCCCCC[N+](C)(C)C`, the Potency was 54.6 µM (active) in assay [1], 54.6 µM (active) in assay [3], 54.6 µM (active) in [5] and 55.1 µM (active) in assay [7]. Moreover, the Potency result in assay [2], in assay [4] and in assay [6] was “inactive” each time.

With `CC(C)(C)NC(=O)[C@@H]1C[C@@H]2CCCC[C@@H]2CN1C[C@@H](O)[C@H](Cc1ccccc1)NC(=O)[C@H](CC(N)=O)NC(=O)c1ccc2ccccc2n1`, the Potency was 55.2 µM (active) in assay [1]; 24.7 µM (active) in assay [8]; 31 µM (active) in assay [9]; 24.7 µM (active) in assay [3]; 31 µM (active) in assay [10]; 27.7 µM (active) in assay [11]. In assay [7], the Potency was 55.7 µM (active). Also, the Potency entry in assay [2], in assay [4] and in assay [6] was “inactive” in each case.

Take `CCCCCCCCCCCC(=O)NCCCN(C)C`: the Potency is 54.5 µM (active) in [1], 61.1 µM (active) in [9], 61.1 µM (active) in [10] and 49 µM (active) in [7]. Also, the Potency entry in [2] and in assay [4] was “inactive” each time.

As for `Oc1ccc(C2(c3ccc(O)cc3)CC3CC2C2CCCC32)cc1` (stereo unspecified), the Potency in assay [1] was 46.6 µM (active); in [8], 58.7 µM (active); in assay [3] it was 52.3 µM (active); in assay [10], 58.7 µM (active); in [7], 33.3 µM (active). Moreover, the Potency entry in assay [2] was “inactive”.

As to `COc1cc(-c2nc(NC(=O)c3cc4cc(C)cc(C)c4n3CC(=O)O)sc2CCC2CCCCC2)c(OC)cc1Cl`, the figures for the Potency in assay [8], in assay [10] and in assay [7] were 49.9 µM (active), 39.7 µM (active) and 25.2 µM (active), respectively. For the same compound, the Potency entry in assay [2], in [4], in assay [6] and in assay [11] was “inactive” throughout.

In the case of `CN1CCN(CCC(=O)N2c3ccccc3Sc3ccc(C(F)(F)F)cc32)CC1`, the Potency in [1], in [8] and in assay [10] was 29.8 µM (active) in each case. In addition, the Potency result in [2], in [3], in assay [6] and in [11] was “inactive” each time.

For `N#CSc1ccc(N)c([N+](=O)[O-])c1`, the Potency was 17.3 µM (active) in [1]; 54.8 µM (active) in assay [8]; 48.9 µM (active) in assay [9]; 43.5 µM (active) in assay [3]; 54.8 µM (active) in assay [10]; 30.8 µM (active) in [5]. The Potency result in assay [4] was “inactive”.

As to `CC(=O)N1CCN(c2ccc(OC[C@H]3CO[C@](Cn4ccnc4)(c4ccc(Cl)cc4Cl)O3)cc2)CC1`, the Potency is 9.08 µM (active) in assay [12]; 29.8 µM (active) in [14]; 48.6 µM (active) in assay [9]; 48.6 µM (active) in assay [3]; 24.3 µM (active) in assay [10]; 27.3 µM (active) in assay [5]. Also, the Potency in assay [7] is 49 µM (active). Besides, the outcome in [13] and in assay [15] was inactive. For the same compound, the Potency result in [2] and in [6] was “inactive” each time.

Regarding `O=C(OCC1CO1)C1CCCCC1C(=O)OCC1CO1` (stereo unspecified), the Potency entry in assay [2], in assay [9], in assay [4], in assay [6], in assay [11] and in assay [7] was “inactive” throughout.

Take `Cc1cc(CCN2CCN(c3nsc4ccccc34)CC2)cc2c1NC(=O)CC2(C)C`: the Potency in [1] was 30.6 µM (active); in assay [8], 30.6 µM (active); in assay [9], 48.6 µM (active); in assay [3], 54.5 µM (active); in assay [4], 21.7 µM (active); in assay [10], 27.3 µM (active). The figures for the Potency in assay [5] and in assay [7] were 7.7 µM (active) and 38.9 µM (active), respectively. Also, the Potency entry in [2] and in assay [16] was “inactive” each time.

For the compound `CN(C)C(=O)C1(N2CCCCC2)CCN(CC[C@@]2(c3ccc(Cl)c(Cl)c3)CN(C(=O)c3ccccc3)CCO2)CC1`, the Potency in assay [1] is 28.6 µM (active); in assay [9], 50.9 µM (active); in assay [3], 50.9 µM (active); in [16] it was 50.9 µM (active); in assay [10] it was 28.6 µM (active); in [5], 50.9 µM (active). In addition, the Potency in assay [7] is 45.8 µM (active). The Potency result in assay [2] and in assay [4] was “inactive” each time.
